# Assay results reported in PubChem BioAssay AID1159580 (chemical genetic matrix, 2015).
# Hit rate of the full screen: of about 5,500 compounds, about 2,000 (36%) were called active. Roughly 18% stayed inconclusive and do not appear here. The list shows a part of the results. Values without a mark were called inactive. Cut-off read from the data, not from the text of the source: active = normalized growth mostly below about 0.91 (no sharp cut-off); inconclusive = no clear call, values can overlap the other calls; inactive = mostly above about 0.92.
# Assay: chemical genetic growth profiling, strain panel (AID 1159580);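 note: tested at 20 µM; growth read once vehicle control cultures reached saturation at 30 °C; 1 = growth at the plate median or of vehicle wells; lower values mean less growth of the strain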
# Settings: S. cerevisiae deletion strains, growth OD
compound,measurement,setting,value
O=C(O)CN(CC(=O)O)Cc1cc2c(-c3ccccc3C(=O)O)c3cc(CN(CC(=O)O)CC(=O)O)c(=O)cc-3oc2cc1O,normalized growth,"locus YAL013W, strain DEP1, stronger effect = lower value",1
same,normalized growth,"locus YAL021C, strain ccr4, stronger effect = lower value",0.934
same,normalized growth,"locus YAL026C, strain drs2, stronger effect = lower value",0.904 (active)
same,normalized growth,"locus YAL030W, strain snc1, stronger effect = lower value",0.962
same,normalized growth,"locus YBL061C, strain skt5, stronger effect = lower value",0.965
same,normalized growth,"locus YBR009C, strain hhf1, stronger effect = lower value",0.931
same,normalized growth,"locus YBR021W, strain FUR4, stronger effect = lower value",0.981
same,normalized growth,"locus YBR023C, strain chs3, stronger effect = lower value",0.981
same,normalized growth,"locus YBR171W, strain sec66, stronger effect = lower value",0.965
same,normalized growth,"locus YBR229C, strain ROT2, stronger effect = lower value",1.01
same,normalized growth,"locus YBR231C, strain swc5, stronger effect = lower value",0.943
same,normalized growth,"locus YBR279W, strain paf1, stronger effect = lower value",0.967
same,normalized growth,"locus YCL011C, strain gbp2, stronger effect = lower value",0.962
same,normalized growth,"locus YCL016C, strain dcc1, stronger effect = lower value",0.976
same,normalized growth,"locus YCL029C, strain bik1, stronger effect = lower value",1.02
same,normalized growth,"locus YCL061C, strain MRC1, stronger effect = lower value",0.937
same,normalized growth,"locus YCL069W, strain vba3, stronger effect = lower value",0.975
same,normalized growth,"locus YCR088W, strain abp1, stronger effect = lower value",0.995
same,normalized growth,"locus YDL005C, strain med2, stronger effect = lower value",0.982
same,normalized growth,"locus YDL035C, strain GPR1, stronger effect = lower value",0.997
same,normalized growth,"locus YDL040C, strain nat1, stronger effect = lower value",0.964
same,normalized growth,"locus YDL074C, strain BRE1, stronger effect = lower value",0.991
same,normalized growth,"locus YDL101C, strain DUN1, stronger effect = lower value",1.01
same,normalized growth,"locus YDL134C, strain PPH21, stronger effect = lower value",1.01
same,normalized growth,"locus YDL185W, strain tfp1, stronger effect = lower value",0.986
same,normalized growth,"locus YDL192W, strain arf1, stronger effect = lower value",1.02
same,normalized growth,"locus YDR001C, strain nth1, stronger effect = lower value",0.965
same,normalized growth,"locus YDR069C, strain doa4, stronger effect = lower value",0.951
same,normalized growth,"locus YDR101C, strain arx1, stronger effect = lower value",1.01
same,normalized growth,"locus YDR137W, strain rgp1, stronger effect = lower value",0.829 (active)
same,normalized growth,"locus YDR150W, strain NUM1, stronger effect = lower value",1.02
same,normalized growth,"locus YDR159W, strain sac3, stronger effect = lower value",0.96
same,normalized growth,"locus YDR162C, strain NBP2, stronger effect = lower value",0.984
same,normalized growth,"locus YDR195W, strain ref2",1.04
same,normalized growth,"locus YDR297W, strain sur2, stronger effect = lower value",0.951
same,normalized growth,"locus YDR318W, strain mcm21, stronger effect = lower value",1.02
same,normalized growth,"locus YDR334W, strain swr1, stronger effect = lower value",0.955
same,normalized growth,"locus YDR335W, strain msn5, stronger effect = lower value",0.932
same,normalized growth,"locus YDR388W, stronger effect = lower value",1.02
same,normalized growth,"locus YDR392W, strain spt3, stronger effect = lower value",0.914
same,normalized growth,"locus YDR502C, strain sam2, stronger effect = lower value",1.02
same,normalized growth,"locus YEL003W, strain gim4, stronger effect = lower value",0.948
same,normalized growth,"locus YEL037C, strain rad23, stronger effect = lower value",0.971
same,normalized growth,"locus YEL061C, strain CIN8 (second series), stronger effect = lower value",0.963
same,normalized growth,"locus YEL061C, strain CIN8, stronger effect = lower value",1
same,normalized growth,"locus YER015W, strain faa2, stronger effect = lower value",0.897 (active)
same,normalized growth,"locus YER016W, strain bim1, stronger effect = lower value",0.986
same,normalized growth,"locus YER110C, stronger effect = lower value",1.03
same,normalized growth,"locus YER111C, strain swi4, stronger effect = lower value",0.934
same,normalized growth,"locus YER155C, strain BEM2 (second series), stronger effect = lower value",1
same,normalized growth,"locus YER155C, strain BEM2, stronger effect = lower value",1
same,normalized growth,"locus YER167W, strain BCK2, stronger effect = lower value",1.02
same,normalized growth,"locus YFR010W, strain ubp6, stronger effect = lower value",0.992
same,normalized growth,"locus YGL078C, strain dbp3, stronger effect = lower value",1.02
same,normalized growth,"locus YGL086W, strain mad1, stronger effect = lower value",1.01
same,normalized growth,"locus YGL167C, strain pmr1, stronger effect = lower value",0.967
same,normalized growth,"locus YGL173C, strain kem1, stronger effect = lower value",0.939
same,normalized growth,"locus YGL227W, strain vid30, stronger effect = lower value",0.977
same,normalized growth,"locus YGL240W, strain doc1, stronger effect = lower value",0.977
same,normalized growth,"locus YGL248W, strain PDE1, stronger effect = lower value",1.01
same,normalized growth,"locus YGL253W, strain hxk2, stronger effect = lower value",0.934
same,normalized growth,"locus YGR078C, strain PAC10, stronger effect = lower value",0.997
same,normalized growth,"locus YGR135W, strain pre9, stronger effect = lower value",1
same,normalized growth,"locus YGR229C, strain SMI1, stronger effect = lower value",0.976
same,normalized growth,"locus YGR252W, strain gcn5, stronger effect = lower value",1.05
same,normalized growth,"locus YHR013C, strain ard1, stronger effect = lower value",0.963
same,normalized growth,"locus YHR027C, strain rpn1, stronger effect = lower value",0.874 (active)
same,normalized growth,"locus YHR030C, strain SLT2, stronger effect = lower value",1
same,normalized growth,"locus YHR079C, strain IRE1 (second series), stronger effect = lower value",1.02
same,normalized growth,"locus YHR094C, strain hxt1, stronger effect = lower value",1.01
same,normalized growth,"locus YHR129C, strain ARP1, stronger effect = lower value",0.997
same,normalized growth,"locus YHR142W, strain chs7, stronger effect = lower value",0.945
same,normalized growth,"locus YHR200W, strain rpn10, stronger effect = lower value",1.02
same,normalized growth,"locus YIL066C, strain RNR3, stronger effect = lower value",0.992
same,normalized growth,"locus YIL073C, strain SPO22, stronger effect = lower value",1.08
same,normalized growth,"locus YIL125W, strain kgd1, stronger effect = lower value",1.01
same,normalized growth,"locus YIR030C, strain dcg1, stronger effect = lower value",1.02
same,normalized growth,"locus YJL092W, strain hpr5, stronger effect = lower value",0.977
same,normalized growth,"locus YJL095W, strain BCK1 (second series), stronger effect = lower value",0.961
same,normalized growth,"locus YJL095W, strain BCK1, stronger effect = lower value",0.976
same,normalized growth,"locus YJL115W, strain asf1, stronger effect = lower value",0.947
same,normalized growth,"locus YJL129C, strain trk1, stronger effect = lower value",0.911
same,normalized growth,"locus YJL134W, strain LCB3, stronger effect = lower value",1.01
same,normalized growth,"locus YJL154C, strain vps35, stronger effect = lower value",0.984
same,normalized growth,"locus YJL164C, strain tpk1, stronger effect = lower value",0.929
same,normalized growth,"locus YJL166W, strain qcr8, stronger effect = lower value",0.969
same,normalized growth,"locus YJL168C, strain set2, stronger effect = lower value",1.01
same,normalized growth,"locus YJL187C, strain SWE1 (second series), stronger effect = lower value",0.992
same,normalized growth,"locus YJL187C, strain SWE1, stronger effect = lower value",0.963
